The values that follow come from PubChem BioAssay (EPA / NIEHS).

Where “and” joins values, the source holds several entries; their conditions need not be identical. Identical values can stand only once. Inconclusive results are not listed. Where a structure was tested more than once in an assay, its records may differ in their call. Calls of active or inactive are those of the source. Rule for the calls, unless noted: active = hit-call score of the fitted dose curve at least 0.9, where 1 is the maximum; inconclusive = response in the unintended direction; inactive = score below 0.9.

Read-out in test [1]: Cellular tumor antigen p53 (Homo sapiens) (UniProt P04637)
The experiment in a line: LTEA_HepaRG_TP53: Life Technologies and Expression Analysis (LTEA) Assay for Tumor Protein P53 (TP53) using HepaRG (AID 2283537; active = hit-call score of the fitted dose curve at least 0.9, where 1 is the maximum; inactive = score below 0.9). Particulars: mRNA level, 48 h; actives raise or lower the signal. A digest of the protocol:
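TP53 transcript measured by qRT-PCR, normalized to three housekeeping genes, after 48 h treatment of human HepaRG cultures with chemicals from 100 uM downward in half-log steps (0.5% DMSO vehicle, serum-free induction medium). Up- or down-regulation fitted against DMSO.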

Read-out in test [2]: UDP glucuronosyltransferase (UGT1A1), UGT1A1 (gene 54658)
The test is described as follows: LTEA_HepaRG_UGT1A1: Life Technologies and Expression Analysis (LTEA) Assay for UDP glucuronosyltransferase (UGT1A1) using HepaRG (AID 2283538; active = hit-call score of the fitted dose curve at least 0.9, where 1 is the maximum; inactive = score below 0.9). To be noted: mRNA level, 48 h; actives raise or lower the signal. A digest of the protocol: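 Readout is UGT1A1 transcript level by qRT-PCR, normalized to three housekeeping genes, after 48 h chemical treatment of HepaRG cells. Concentrations ran from 100 uM down in half-log steps with 0.5% DMSO, and gain or loss relative to DMSO was fitted.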

Read-out in test [3]: UDP glucuronosyltransferase (UGT1A6), UGT1A6 (gene 54578)
The test is described as follows: LTEA_HepaRG_UGT1A6: Life Technologies and Expression Analysis (LTEA) Assay for UDP glucuronosyltransferase (UGT1A6) using HepaRG (AID 2283539; active = hit-call score of the fitted dose curve at least 0.9, where 1 is the maximum; inactive = score below 0.9). To be noted: mRNA level, 48 h; actives raise or lower the signal. A digest of the protocol:
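Human HepaRG cells were dosed for 48 h in serum-free induction medium with 0.5% DMSO vehicle, eight-point half-log series from 100 uM, in duplicate. UGT1A6 mRNA was measured by qRT-PCR, normalized to ACTB, GAPDH, POLR2A, and fitted bidirectionally against DMSO.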

Test [4] is described as follows: LTEA_HepaRG_LDH_cytotoxicity: Cytotoxicity Assessment in the Life Technologies and Expression Analysis (LTEA) Assay (AID 2283563).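 For AC50: LDH activity released into spent culture medium as a marker of cell death.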 A digest of the protocol: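 Differentiated human HepaRG cells, plated 48 h beforehand, were switched to serum-free induction medium and exposed for 48 h to eight half-log concentrations (top 100 uM) in 0.5% DMSO. LDH was measured in spent medium; activity was fitted relative to DMSO vehicle.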

A short description of test [5]: ATG_XTT_Cytotoxicity: Cytotoxicity Assessment in the Attagene TRANS-FACTORIAL HepG2 Assay (AID 2283584).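 For AC50: cells exposed to compound for 24 h before reading; active means loss of viability signal versus DMSO baseline.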 A digest of the protocol: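 HepG2 human liver cells, transiently transfected with multiple GAL4-UAS reporter units, were dosed and read at 24 h by XTT as cell number. Loss of signal was fitted relative to DMSO negative control baseline.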
The nature of test [6]: TOX21_p53_BLA_p2_viability: Viability Assessment in the Tox21 HCT-116 p53 Agonism Beta-lactamase Assay, Phase 2 (AID 2283591).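 Note: compound exposure lasted 16 h at 37 °C; actives lower the ATP signal meaning cytotoxicity.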 A digest of the protocol: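 HCT-116 p53-bla cells (4000/well) rested 5 h at 37C, then received compounds in DMSO (217-fold dilution) for 16 h at 37C, 5% CO2. After the CCF4 read, CellTiter-Glo was added; ATP luminescence was read after 30 min at room temperature.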

Test [7] addresses Cellular tumor antigen p53 (Homo sapiens) (UniProt P04637). The test is described as follows: TOX21_p53_BLA_p2_ratio: Tox21 HCT-116 p53 Agonism Beta-lactamase Assay, Ratio, Phase 2 (AID 2283592). A digest of the protocol:
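HCT116 cells carrying a p53-responsive beta-lactamase reporter were plated, incubated 5 h at 37C, then dosed with compounds in DMSO (217-fold dilution) for 16 h. CCF4-AM substrate was added for 2 h at room temperature; the 460/530 nm emission ratio gave gain-of-signal activity relative to DMSO.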

Test [8] has the same target. The experiment in a line: TOX21_p53_BLA_p3_ratio: Tox21 HCT-116 p53 Agonism Beta-lactamase Assay, Ratio, Phase 3 (AID 2283596). A digest of the protocol: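 HCT116 p53-bla cells (4000/well) given compound in DMSO (217-fold dilution) after 5 h, incubated 16 h at 37C. CCF4-AM substrate 2 h at room temperature; 460/530 nm emission ratio, gain fitted against DMSO.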
Test [9] is described as follows: TOX21_p53_BLA_p4_viability: Viability Assessment in the Tox21 HCT-116 p53 Agonism Beta-lactamase Assay, Phase 4 (AID 2283597).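 Note: hits lower the luminescence signal meaning cytotoxicity.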 A digest of the protocol:
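HCT116 p53-bla cells (4000/well) rested 5 h at 37C, then received compounds in DMSO (217-fold dilution) for 16 h at 37C, 5% CO2. CellTiter-Glo was added after the CCF4-AM read, and luminescence was read after 30 min at room temperature.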

Test [10] can be described thus: TOX21_p53_BLA_p3_viability: Viability Assessment in the Tox21 HCT-116 p53 Agonism Beta-lactamase Assay, Phase 3 (AID 2283593).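 Note: cells exposed to compound for 16 h before reading.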 A digest of the protocol:
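HCT-116 cells (4000/well) rested 5 h at 37C, then got DMSO compounds by pin tool (217-fold dilution) for 16 h at 37C, 5% CO2. After the bla read, CellTiter-Glo was added and luminescence read at 30 min, room temperature.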

Chain of Cellular tumor antigen p53 (Homo sapiens) (P04637 whole entry, looked up): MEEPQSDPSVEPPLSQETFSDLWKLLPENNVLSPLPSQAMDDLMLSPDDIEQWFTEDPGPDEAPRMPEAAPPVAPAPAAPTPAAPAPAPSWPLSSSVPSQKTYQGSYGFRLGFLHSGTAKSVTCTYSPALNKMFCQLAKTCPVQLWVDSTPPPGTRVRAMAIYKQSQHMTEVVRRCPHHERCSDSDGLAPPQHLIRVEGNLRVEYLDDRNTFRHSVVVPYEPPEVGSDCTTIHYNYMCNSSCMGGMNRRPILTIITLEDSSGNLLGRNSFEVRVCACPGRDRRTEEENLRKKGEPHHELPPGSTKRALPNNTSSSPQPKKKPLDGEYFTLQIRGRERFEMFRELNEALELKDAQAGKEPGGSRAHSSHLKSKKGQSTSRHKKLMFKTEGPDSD

As to `Cc1ccccc1N`, the compound was classed as inactive in test [1], in test [2], in test [3], in [4], in test [5] and in [6]. For the same compound, the result in test [7], in test [8] and in test [9] was inactive.

Regarding `O=C1C2(Cl)C3(Cl)C4(Cl)C(Cl)(Cl)C5(Cl)C3(Cl)C1(Cl)C5(Cl)C24Cl` (stereo not given), the half-maximal activity concentration (AC50) in test [1] is 22.6 µM (active); in [2], 15.8 µM (active); in [3] it was 94.7 µM (active); in test [4] it was 72.1 µM (active); in [5], 31.8 µM (active) and 35.1 µM (active); in [7] it was 82.6 µM (active) and 60.4 µM (active). Also, the half-maximal activity concentration (AC50) in [8] was 72.4 µM (active) and 85.4 µM (active); in test [9], 68.4 µM (active) and 66.4 µM (active). In [5], the outcome was inactive.

As to `CCOP(=S)(OCC)Oc1nc(Cl)c(Cl)cc1Cl`, the outcome in test [1], in test [3], in test [4], in test [7], in test [10] and in [8] was inactive. Also, the call in test [9] was inactive. Also, the half-maximal activity concentration (AC50) in test [2] was 50 µM (active).

As for `Oc1cccc2cccnc12`, the result in test [1], in test [2], in test [3], in test [4], in test [5] and in test [6] was inactive. Further, the compound was called inactive in [9].

As to `CCCCCCCCc1ccc(O)cc1`, the half-maximal activity concentration (AC50) was 0.418 µM (active) in test [1] and 70.1 µM (active) in test [2]. For the same compound, the compound was called inactive in test [3], in [4], in test [5], in test [6], in [7] and in [10]. Also, the result in [8] and in test [9] was inactive.

With `C=CC(=O)OCCCCCC(C)C`, the result in test [1], in test [2], in test [3], in test [4], in test [6] and in test [10] was inactive. Further, the outcome in test [8] and in [9] was inactive.

Take `NC(=O)O`: the compound was classed as inactive in test [1], in test [2], in [3], in [4], in test [5] and in test [7].

For `N#CCCO`, the compound was called inactive in [5].

As for `O=[N+]([O-])c1ccc(O)c([N+](=O)[O-])c1`, the AC50 in [1] is 13.2 µM (active); in [2], 13.2 µM (active); in test [3] it was 20.2 µM (active); in [4] it was 88.5 µM (active); in [7] it was 69 µM (active) and 63.7 µM (active); in test [8], 78.5 µM (active). Further, the result in test [5], in [8] and in test [9] was inactive.

In the case of `COc1ccc(OC)c(C=O)c1`, in [5], the result was inactive.

Turning to `O=C(O)C(F)(F)C(F)(F)C(F)(F)C(F)(F)C(F)(F)C(F)(F)C(F)(F)C(F)(F)C(F)(F)C(F)(F)F`, the call in test [1], in [4], in [5], in test [7] and in test [8] was inactive. Moreover, the AC50 in test [2] was 31 µM (active).

As for `C[C@@H]1C[C@@H]([C@H](O)CC2CC(=O)NC(=O)C2)C(=O)[C@@H](C)C1`, the half-maximal activity concentration (AC50) in test [1] is 12 µM (active); in test [2], 36.2 µM (active); in [3], 39.6 µM (active); in [4] it was 45.1 µM (active); in [7], 13.5 µM (active); in test [9], 1.92 µM (active). The call in test [5], in test [6], in test [7], in test [10], in test [8] and in test [9] was inactive.

With `CC1(C)CCC(Cc2ccc(Cl)cc2)C1(O)Cn1cncn1` (stereo not given), the compound was classed as inactive in test [5].

In the case of `CC(C)(OO)c1ccccc1`, the call in test [1], in test [2], in test [3], in test [4], in test [5] and in [7] was inactive. The outcome in [8] was inactive.

Turning to `COc1cc(-c2ccc(N)c(OC)c2)ccc1N`, the result in test [1], in [3], in test [4], in test [5], in [7] and in test [8] was inactive. For the same compound, the compound was called inactive in test [9]. The AC50 in [2] was 25.4 µM (active) and 22.1 µM (active); in test [7] it was 63 µM (active); in [8], 63.6 µM (active).

With `CCCCCCCCC(=O)NCc1ccc(O)c(OC)c1`, the compound was classed as inactive in test [5].

Take `CC(C)(C)CC(C)(C)c1ccc(O)cc1`: the outcome in [1], in test [2], in test [3], in test [5] and in test [8] was inactive. For the same compound, the AC50 was 77 µM (active) in test [4]; 26.7 µM (active) and 58.4 µM (active) and 53.9 µM (active) in test [5]; 74.7 µM (active) and 35.4 µM (active) in [7]; 41.9 µM (active) in test [8]; 69 µM (active) and 22.2 µM (active) in test [9].

For the compound `CCC(=O)C(CC(C)N(C)C)(c1ccccc1)c1ccccc1` (stereo not given), the compound was called inactive in test [1], in test [2], in test [3], in test [4], in test [5] and in test [7]. For the same compound, in test [8], the outcome was inactive.

Consider `O=Cc1cccc(Oc2ccccc2)c1`, for which, in test [5], the compound was called inactive.

`CN(C)N=O`: the outcome in test [1], in [2], in [3], in test [4], in [5] and in test [10] was inactive. The outcome in [8] and in test [9] was inactive.

With `O=C(O)C(F)(F)C(F)(F)C(F)(F)C(F)(F)C(F)(F)C(F)(F)F`, the call in test [1], in test [2], in [3], in [4], in [5] and in test [10] was inactive. The call in test [9] was inactive.

Turning to `O=C(Nc1ccc2[nH]ccc2c1)c1cc2cc(F)ccc2n1Cc1cccc(F)c1`, the AC50 in test [1] was 12.4 µM (active); in [2], 50 µM (active); in test [3], 30.2 µM (active); in test [4], 38.3 µM (active); in test [7], 59.4 µM (active); in [8], 86.7 µM (active). Further, in test [9], the AC50 was 46.1 µM (active). The compound was called inactive in test [10].

On to `C=C(C)C(=O)[O][Sn]([CH2]CCC)([CH2]CCC)[CH2]CCC`, for which the compound was called inactive in [1]. Moreover, the AC50 is 9.35 µM (active) in [2]; 2.63 µM (active) in test [3]; 4.2 µM (active) in test [4]; 2.32 µM (active) in [5]; 41.1 µM (active) in test [7]; 1.18 µM (active) in test [10]. Moreover, the half-maximal activity concentration (AC50) in test [8] was 17.5 µM (active); in test [9], 1.5 µM (active).
